Test results from ChEMBL document CHEMBL1157539, “Thousands of chemical starting points for antimalarial lead identification” (Nature, 2010).

Assays:
Type in all cases: functional
Plasmodium falciparum [1] = test: GSK_TCMDC: Inhibition of Plasmodium falciparum 3D7 in whole red blood cells, using parasite LDH activity as an index of growth. Test compounds present at 2uM
Plasmodium falciparum [2] = test: GSK_TCMDC: Inhibition of Plasmodium falciparum Dd2 in whole red blood cells, using parasite LDH activity as an index of growth. Test compounds present at 2uM
HepG2 = test: GSK_TCMDC: Percent inhibition of human HepG2 cell line. Test compounds present at 10uM.

## COc1ccc2[nH]c(-c3ccccc3)cc(=NN=Cc3ccncc3)c2c1
Plasmodium falciparum [1]
  Inhibition: 99%
Plasmodium falciparum [2]
  Inhibition: 27%
HepG2
  Inhibition: 14%

## CN(C)CCNc1nccc(N2CCc3ncnc(Nc4ccc(OCc5cccc(F)c5)c(Cl)c4)c3C2)n1
Plasmodium falciparum [1]
  Inhibition: 100%
Plasmodium falciparum [2]
  Inhibition: 97%
HepG2
  Inhibition: 65%

## Cc1ccc(/C=C/C(=O)NCCCCCN2CCCN(C(=O)Nc3ccc(Cl)c(Cl)c3)CC2)cc1
Plasmodium falciparum [1]
  Inhibition: 95%
Plasmodium falciparum [2]
  Inhibition: 1%
HepG2
  Inhibition: 24%

## COc1ccc2nccc(CCC3(O)CCC(NCc4cc5c(cc4F)SCC(=O)N5)CC3)c2c1 (stereo not given)
Plasmodium falciparum [1]
  Inhibition: 87%
Plasmodium falciparum [2]
  Inhibition: 48%
HepG2
  Inhibition: 9%

## Cn1nccc1C(=O)NCCNCc1cccc(-c2ccc(-c3nc4cc(C(F)(F)F)ccc4[nH]3)cc2)c1.O=C(O)C(F)(F)F
Plasmodium falciparum [1]
  Inhibition: 100%
Plasmodium falciparum [2]
  Inhibition: 98%
HepG2
  Inhibition: 51%

## O=C(NCc1ccccc1)c1ccc(C(=O)NCC2CNCCO2)cc1.O=C(O)C(F)(F)F (stereo not given)
Plasmodium falciparum [1]
  Inhibition: 92%
Plasmodium falciparum [2]
  Inhibition: 0%
HepG2
  Inhibition: 4%

## CC(C)c1ccc(CN2CCC(CNC(=O)c3cc(-c4cccc(F)c4)cs3)C2)cc1.O=C(O)C(F)(F)F (stereo not given)
Plasmodium falciparum [1]
  Inhibition: 100%
Plasmodium falciparum [2]
  Inhibition: 46%
HepG2
  Inhibition: 59%

## CC1CC(NCCCNc2cc(=O)c3ccccc3[nH]2)c2c(Cl)c(Cl)cc(Cl)c21 (stereo not given)
Plasmodium falciparum [1]
  Inhibition: 87%
Plasmodium falciparum [2]
  Inhibition: 52%
HepG2
  Inhibition: 6%

## CN(C)c1ccc2c(c1)Sc1cc(N(C)C)ccc1N2C(=O)CCCC(=O)[O-].[Na+]
Plasmodium falciparum [1]
  Inhibition: 96%
Plasmodium falciparum [2]
  Inhibition: 81%
HepG2
  Inhibition: 0%

## c1cc(Nc2nccc(-c3cnn4ncccc34)n2)cc(-c2cnco2)c1
Plasmodium falciparum [1]
  Inhibition: 96%
Plasmodium falciparum [2]
  Inhibition: 83%
HepG2
  Inhibition: 54%
